The results in this text go back to PubChem BioAssay AID1376 (SRMLSC, 2008).

In all, about 220,000 compounds went through this assay and about 530 (0.24%) were called active. The full list was thinned out, with actives kept by preference. Measured potencies and affinities stand elsewhere. Unmarked numbers belong to inactive results. No stated cut-off is given here; in the data, active means inhibition above about 13%; inconclusive means no clear call, values can overlap the other calls; inactive means below that.

Chain of Bifunctional protein GlmU (Mycobacterium tuberculosis (strain ATCC 25618 / H37Rv)) (P9WMN3 whole entry, looked up): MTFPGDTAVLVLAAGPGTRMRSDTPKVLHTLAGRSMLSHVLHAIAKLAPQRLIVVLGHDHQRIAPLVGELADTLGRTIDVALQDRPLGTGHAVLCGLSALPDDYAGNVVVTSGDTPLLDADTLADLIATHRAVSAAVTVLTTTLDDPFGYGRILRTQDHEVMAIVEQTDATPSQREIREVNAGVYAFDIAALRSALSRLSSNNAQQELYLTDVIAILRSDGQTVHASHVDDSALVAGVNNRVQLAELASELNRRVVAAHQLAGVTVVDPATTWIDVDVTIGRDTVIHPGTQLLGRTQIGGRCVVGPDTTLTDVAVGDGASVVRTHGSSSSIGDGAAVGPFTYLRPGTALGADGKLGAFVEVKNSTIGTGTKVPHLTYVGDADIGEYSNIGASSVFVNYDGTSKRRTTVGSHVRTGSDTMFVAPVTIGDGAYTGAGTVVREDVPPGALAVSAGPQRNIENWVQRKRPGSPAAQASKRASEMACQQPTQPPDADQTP

The test has as its target Bifunctional protein GlmU (Mycobacterium tuberculosis (strain ATCC 25618 / H37Rv)) (UniProt P9WMN3). Kind of test: inhibition of mycobacterial GlmU enzyme – biochemical, glucosamine-1-phosphate acetyltransferase (AID 1376).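 Further: 0% = complete reaction with vehicle and 100% = reaction without substrate.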 The settings on record: M. tuberculosis GlmU acetyltransferase enzyme assay; hits give high values;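 tested at 30 µM in the primary screen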.
What is called inhibition is the drop in the measured response relative to a control, in per cent. With `CCCCOc1nc2ccccc2nc1C(C#N)S(=O)(=O)c1ccccc1` (stereo not drawn), the inhibition was 3.84%.
Under `O=C(CSc1ccc(Cl)cc1)NN=C1CCCCCC1` stands 0.28%.
The result for `COc1ccc(/C=C2\SC(=O)N(CC(=O)NNC(=O)c3ccccc3O)C2=O)cc1` reads 6.62%; that for `COc1ccc(-c2nnc3ccc(SCC(=O)NCc4ccco4)nn23)cc1`, -0.33%.
On to `O=C(CCCN1C(=O)/C(=C/c2ccco2)SC1=S)Nc1cccc(C(=O)O)c1`, for which the inhibition was 8.84%.
Under `O=C(CN(CC1CCCO1)C(=O)CNS(=O)(=O)c1ccc(Cl)cc1)NCC1CCCO1` (stereo not drawn) stands -2.4%.
The result for `O=C(CSc1nnc(Cc2cccs2)n1-c1ccccc1)NCc1ccc2c(c1)OCO2` reads 5.29%; that for `COc1cc(/C=C2/CC/C(=C/c3ccc(O)c(OC)c3)C2=O)ccc1O`, -0.98%.
Under `CSc1nccc(-c2c(-c3ccc(Cl)cc3)noc2C)n1` stands 2.51%; under `CCOc1ccccc1NC1=C(Cl)C(=O)N(c2ccc(OC)cc2)C1=O`, -5.57%.
As to `Cc1cc(C)c2c(=O)n(CC(=O)N3CCC(N4CCCCC4)CC3)sc2n1`, the inhibition was -2.82%.
Under `CCOC(=O)C1Nc2ccc(C)cc2C2C=CCC12` (stereo not drawn) stands -1.77%; under `C#CC[N+](C)(C)CCCCCCCCCC`, -5.84%; under `O=C(CCN1CCN(c2ccccc2)CC1)Nc1ccc(Cl)cc1`, 7.38%.
For `Cc1ccc(SC(C)c2nc(-c3ccccc3)no2)cc1` (stereo not drawn), the inhibition was 14.3% (active).
The result for `CCc1nnc(NC(=O)CSc2nc(-c3ccccc3)nc3ccccc23)s1` reads -1.88%; that for `O=C1CSC(=S)N1/N=C/c1ccc(Cl)c([N+](=O)[O-])c1`, 4.42%; that for `O=C(O)C1Cc2ccccc2CN1C(=O)COc1ccc(Br)cc1` (stereo not drawn), 12.6%.
On to `Cc1ccc(-c2nnn(CC(=O)N(Cc3ccco3)C(C(=O)NC(C)(C)C)c3ccc(C)o3)n2)o1` (stereo not drawn), for which the inhibition is 13% (active).
Under `Cc1cc(N2CCN(S(=O)(=O)c3ccccc3)CC2)c2ccccc2n1` stands -2.32%.
For `CCCc1cc(NCC2CCCO2)n2c(nc3ccccc32)c1C#N` (stereo not drawn), the inhibition was 7.14%.
Under `CCCCn1c(-c2csc(C(C)C)c2)n[nH]c1=S` stands -1.43%; under `COc1cc(/C=C(\C#N)c2nc3ccc(C)cc3[nH]2)c([N+](=O)[O-])cc1OC`, 2.93%.
The result for `CCCNC(=S)Nc1ccc(CC(=O)OC)cc1` reads -4.55%.
The result for `CC1(C)Cc2c(C#N)c(N)n(-c3ccccc3)c(=O)c2CO1` reads -3.12%; that for `COc1ccc(C(=O)O)c(O)c1`, 1.05%.
As for `O=C1S/C(=C\C=C\c2ccco2)C(=O)N1c1ccc(O)cc1`, the inhibition is 11.9%.
The result for `COc1ccc(CS(=O)/C(Cl)=C(/Cl)C(=O)Nc2ccc(OC)nc2)cc1` (stereo not drawn) reads 14.6% (active); that for `Cc1nnc(SCC(=O)Nc2cc(-c3cc(C)c(C)cc3C)nn2-c2ccccc2)s1`, -5.02%.
Under `COc1ccc(Nc2ccc(N3C(=O)CCC3=O)cc2[N+](=O)[O-])cn1` stands 2.73%.
Under `Cc1ccc(C2=NC(=O)/C(=C/c3cc(O)c(O)c(Br)c3)S2)cc1` stands 17.7% (active); under `COc1ccc(OCc2ccc(C(=O)O)cc2)cc1`, -5.61%; under `Cc1ccc(C(=O)N/C(=C\c2ccccc2)C(=O)NCc2cccnc2)cc1`, -0.7%.
Consider `CCOC(=O)CSc1nc(C)c(C(C)=O)cc1C(N)=O`, for which the inhibition is 1.16%.
The result for `O=C(N/N=C/c1cccn1-c1cccc(C(=O)O)c1)Nc1ccccc1` reads 7.06%; that for `Cn1c(=O)c2c(nc(SCC(=O)c3ccccc3F)n2C)n(C)c1=O`, 2.09%; that for `Cn1cnnc1SCc1ccc(C(=O)N/N=C(\CCC(=O)O)c2ccc(C(C)(C)C)cc2)cc1`, -2.55%.
With `OC1(CNCc2cn[nH]c2-c2cc3ccccc3o2)CCCCC1`, the inhibition is 14.3% (active).
As for `Cc1ccc(OCC(=O)Nc2ccc3c(c2)OCO3)c(C)c1`, the inhibition is 7.84%.
The result for `O=C(O)C1C2C=CC(C3CC23)C1C(=O)O` (stereo not drawn) reads 1.12%; that for `O=C(c1cccc(F)c1)N1CCN(Cc2c[nH]c3ccccc23)CC1`, 15% (active); that for `Cc1c(C(=O)OCCOc2ccccc2)[nH]c2c1C(=O)CCC2`, 2.56%.
The result for `O=C(Cn1cnc2c(nnn2Cc2ccc(F)cc2)c1=O)N1CCCc2ccccc21` reads -5.31%; that for `COc1cccc(-c2cc(-c3cccnc3)nc(N)c2C#N)c1`, 2.15%.
As for `COc1ccc2c(c1)CCc1c(C(=O)N3CCOCC3)noc1-2`, the inhibition is 13.8% (active).
The result for `CCOC(=O)c1cnc2c(-c3ccc(Cl)cc3)c(C)nn2c1N` reads -0.25%; that for `CN(C)CCCOc1cccc(Oc2ccccc2)c1`, -1.51%; that for `O=C(O)c1ccc(/C=C/c2nc3sc4c(c3c(=O)[nH]2)CCC4)cc1`, 2.03%.
Take `C/C=C(/C)C(=O)Nc1cccc(C2=NOC3(C2)C[C@H](C(N)=O)N(C(=O)COc2ccc(Cl)cc2)C3)c1` (stereo partly drawn): the inhibition is -3.89%.
On to `COCCCNC(=O)C1CCN(C(=O)c2cc3sccc3n2Cc2ccc(F)cc2)CC1`, for which the inhibition was 1.5%.
The result for `O=c1c(Br)c(N2CCOCC2)cnn1-c1ccccc1` reads -4.84%.
The result for `Cc1cccc2cc(C#N)c(NCc3ccccc3)nc12` reads 1.49%; that for `Cc1cnc(C)c(N2CCC(C(=O)NC(C)c3cccs3)CC2)n1` (stereo not drawn), 13.1% (active).
Under `O=C(O)C(Cc1ccccc1)N1C(=O)/C(=C/c2cccc3ccccc23)SC1=S` (stereo not drawn) stands 3.53%; under `O=C(/C(=N/N=C/c1ccc(O)c(O)c1O)c1ccccc1)c1ccccc1`, 7.49%.
As to `O=C(NNS(=O)(=O)c1cc(Cl)cc(Cl)c1)c1sccc1-n1cccc1`, the inhibition was 13.9% (active).
For `O=C(NCCCN1CCOCC1)c1sc2cc(Cl)ccc2c1Cl`, the inhibition is 4.82%.
For `O=C(/C=C/c1ccco1)NC(=S)Nc1cccc(-c2nc3ccccc3s2)c1`, the inhibition was -0.02%.
For `Cc1cc(NC(=O)c2cc(-c3ccc(C)s3)nc3ccccc23)no1`, the inhibition is 2.43%.
For the compound `O=C(O)c1cccc2c1NC(C(=O)O)C1CC(Sc3ccccc3[N+](=O)[O-])C(Cl)C21` (stereo not drawn), the inhibition is 30.8% (active).
Consider `COc1ccc(-c2noc(C3CCCN(S(=O)(=O)c4cccc(Cl)c4C)C3)n2)cc1OC` (stereo not drawn), for which the inhibition is 1.44%.
The result for `O=C(Nc1cccc(C(=O)N2CCOCC2)c1)c1cccnc1` reads 2.11%; that for `O=C(CCc1nc2ccccc2[nH]c1=O)OCc1ccc(S(=O)(=O)N2CCOCC2)cc1`, 1.61%; that for `Cc1ccc(N2C(=O)CS/C2=C(\C(Cl)=C(Cl)Cl)[N+](=O)[O-])cc1`, 12.9% (active).
Under `Cc1cc(C)n2ncc(C(=O)Nc3ccc4c(c3)OCO4)c2n1` stands 1.37%; under `O=C(c1ccc([N+](=O)[O-])cc1[N+](=O)[O-])N1CCCC1`, 2.34%.
Under `COc1ccc(C(=O)Nc2cc(C(F)(F)F)ccc2Cl)cc1OC` stands 48.9% (active); under `COc1ccccc1N1CCN(C(=O)c2coc(=O)c(Br)c2)CC1`, 2.74%; under `O=C1C2C(c3ccccc3)=NN(c3ccccc3)C2C(=O)N1c1ccccc1` (stereo not drawn), 0.94%.
For `Cc1ccc(N2C(=O)c3ccccc3C2C(=O)c2cc(C)ccc2O)cc1` (stereo not drawn), the inhibition was -7.05%.
The result for `O=C(Nc1ccc(Cl)cc1)Nc1ccccc1C(=O)O` reads -1.73%.
In the case of `COc1ccccc1NS(=O)(=O)c1cc(NC(=O)c2sccc2C)ccc1N1CCCC1`, the inhibition was 0.4%.
Under `COC(=O)CSc1nc(N)c(C#N)c(-c2ccco2)c1C#N` stands 21.7% (active).
Under `Cc1nc([N+](=O)[O-])cn1-c1nc2ccccn2c1[N+](=O)[O-]` stands -6.37%; under `O=C(NCc1cccc(Cl)c1)c1ccc(S(=O)(=O)Nc2cccc(C(F)(F)F)c2)cc1`, 6.21%.
For `Cc1cc(C)c2nc(SCCc3ccccc3)nc(C)c2c1`, the inhibition is 6.08%.
Under `COc1cc(C(Nc2ccc(S(=O)(=O)N3CCC(C)CC3)cc2)C(=O)NCC2CCCO2)cc(OC)c1OC` (stereo not drawn) stands 0.15%.
`CCN(CC(=O)Nc1ccc(OC(F)F)cc1)C1CCCCC1`: the inhibition was 2.82%.
Regarding `COc1ccc(-c2c(-c3ccc(OCC(=O)NN)cc3O)n[nH]c2C)cc1`, the inhibition was 4.13%.
For `CCCCNC(=O)Nc1nc2ccccc2s1`, the inhibition is 5.87%.
The result for `COc1ccc(C2(C)NC(=O)N(CC(=O)NCCC3=CCCCC3)C2=O)cc1OC` (stereo not drawn) reads -7.87%; that for `CCN(CC)C(=O)c1ccc2c(c1)C1C(Cl)C(Sc3ccccc3[N+](=O)[O-])CC1C(C(=O)O)N2` (stereo not drawn), -0.47%.
Under `O=C(O)Cn1nc(-c2ccc(F)cc2)oc1=O` stands -1.78%; under `O=C1Nc2ccccc2/C1=N/N=C/c1cccc(O)c1`, 0.15%.
The result for `CC1=CC(C)(C)N(C)C(=O)N1c1ccc(Cl)cc1` reads -0.04%; that for `N#CCCN(Cc1cccnc1)C(=S)NC(=O)C1CC1`, -4.01%.
Take `O=C(CC1Sc2ccccc2NC1=O)Nc1cccc(-c2nnc3n2CCCCC3)c1` (stereo not drawn): the inhibition was 14.3% (active).
The result for `COc1cc2c(cc1OC)C(SC)=NC1(CCCC1)C2` reads 2.45%; that for `Cc1cc(C)n(-c2ccc(C(=O)OCC(=O)Nc3ccc(S(=O)(=O)N4CCOCC4)cc3)cc2)n1`, 12.8% (active).
Under `CS(=O)(=O)c1nsc2nc(=O)c(/C=C3\C=Nc4ccccc43)c(N)n12` stands 9.05%.
For `Cc1ccc2c(c1)C1C=CCC1C(C(=O)NCCCN1CCOCC1)N2` (stereo not drawn), the inhibition is 3.8%.
Turning to `Cc1ccccc1/C=N/NC(=O)Cc1ccc(Cl)cc1`, the inhibition is 0.8%.
The result for `C=CCn1c(=O)c2ccccc2n2c(SCC(N)=O)nnc12` reads -2.87%.
